CASP6 VEID inh – human caspase-6 inhibitors, primary screen, biochemical, VEID-R110 fluorescence, single point, set 2; AID 686996, 2013; purified caspase-6, Z-VEID-R110 cleavage fluorescence; inhibition, % at 12.5 µM; actives 0.53% (n = 350,000);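 active = mean inhibition across replicates at least about 35%, with every replicate also reaching that limit, limit read from the data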
Target sequence (P55212 24-179 limits assumed): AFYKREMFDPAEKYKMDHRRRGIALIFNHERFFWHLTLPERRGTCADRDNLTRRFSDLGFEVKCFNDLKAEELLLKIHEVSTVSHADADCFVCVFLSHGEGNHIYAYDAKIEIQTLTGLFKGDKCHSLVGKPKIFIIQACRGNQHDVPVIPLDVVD
Target sequence (P55212 194-293 limits assumed): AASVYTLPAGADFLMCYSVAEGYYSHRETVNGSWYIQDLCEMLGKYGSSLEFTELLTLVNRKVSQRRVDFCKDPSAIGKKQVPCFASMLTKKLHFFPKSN
ALR inh – inhibitors of human ALR sulfhydryl oxidase, primary screen, biochemical, H2O2 detection, HRP-luminol luminescence, single point | FAD-linked sulfhydryl oxidase ALR (Homo sapiens), P55789 | purified ALR, DTT oxidation | inhibition, % (concentration not given with the values) | actives 3.8% (n = 290,000);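 active = mean replicate inhibition above about 79%, with every replicate also reaching it, limit read from the data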
Target sequence (P55789 whole entry, looked up): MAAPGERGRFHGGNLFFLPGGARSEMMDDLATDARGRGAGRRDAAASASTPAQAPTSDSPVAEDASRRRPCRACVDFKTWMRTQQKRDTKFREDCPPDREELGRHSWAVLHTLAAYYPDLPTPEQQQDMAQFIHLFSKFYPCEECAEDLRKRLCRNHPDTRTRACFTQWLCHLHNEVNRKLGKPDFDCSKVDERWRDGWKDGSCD
Env fusion inh – inhibitors of HIV-1 Env-driven cell-cell fusion, primary screen, HeLa-JRFL effector, CEM21 target cells, luciferase; inhibition, % at 12.3 µM; actives 1.1% (n = 360,000); AID 651610, 2012;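 active = mean replicate inhibition score of at least 50 and every replicate individually at or above 50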
F508del corr – F508del CFTR correction, initial screen, CFBE line, single point; activity (quench increase), % at 7.58 µM; AID 720511, 2013; CFBE cells, YFP halide quenching; stimulated with forskolin plus potentiator P3; % fluorescence drop versus neutral controls; actives 0.36% (n = 350,000);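 active = mean added fluorescence quench of at least 8% versus neutral control, with both replicates also reaching 8%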;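 note: cells transiently co-express mutant CFTR-F508del with the halide-sensitive YFP; corrector assay measuring rescue of mutant channel to the surface after 24 h compound exposure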
PglD DTNB – C. jejuni PglD acetyltransferase inhibitors, primary screen, biochemical, DTNB colorimetric, single point. purified PglD enzyme, DTNB colorimetric CoA detection. UDP-N-acetylbacillosamine N-acetyltransferase PglD (Campylobacter jejuni). actives 0.098% (n = 360,000). inhibition, % at 12.5 µM; in the data active = inhibition above about 16%, passing the limit was not always enough
NSD2 HMT inh – NSD2 histone methyltransferase inhibitors, primary screen, biochemical, AlphaScreen, single concentration, set 2. Histone-lysine N-methyltransferase NSD2 (Homo sapiens), O96028. NSD2 peptide methylation, 120 min. inhibition, % at 12.5 µM. actives 0.54% (n = 310,000). AID 743445, 2014; in the data active = inhibition above about 50%
Large screens that a line does not name were inactive; [ ] = dose if it differs, or a comment. Only some compounds are listed: those with a hit (about 4.1% of all), similar ones and a draw of the others.

COc1ccc(S(=O)(=O)N(C)C[C@@H]2OCCCC[C@@H](C)Oc3ccc(NC(=O)Nc4ccc(C(F)(F)F)cc4)cc3C(=O)N([C@@H](C)CO)C[C@@H]2C)cc1	none (no result: ALR inh, NSD2 HMT inh)
NNc1nc2ccc(F)cc2s1	ALR inh 99 (no result: CASP6 VEID inh, Env fusion inh, F508del corr, PglD DTNB)
C[C@H](CO)N1C[C@H](C)[C@H](CN(C)C(=O)Nc2ccc3c(c2)OCO3)Oc2c(NS(=O)(=O)c3cccs3)cccc2C1=O	none (no result: ALR inh, Env fusion inh, NSD2 HMT inh)
CC(NC(=O)C1CC1)C(c1cccs1)N1CCN(c2ccccc2)CC1 (stereo unspecified)	ALR inh 99 (no result: Env fusion inh, NSD2 HMT inh)
CC(=O)Nc1ccc(SCCN2CC[C@@H](C)CCC2=O)cc1	ALR inh 99 (no result: NSD2 HMT inh)
COc1ccc(/C=N/N2C(=O)CSC2=S)cc1	none (no result: CASP6 VEID inh, ALR inh, Env fusion inh, F508del corr)
CC1=C(C(=O)N2CCN(c3cc(C)ccc3C)CC2)C2(CCCCC2)OC1=O	ALR inh 86.7 (no result: NSD2 HMT inh)
CN(C)CC(=O)Nc1ccc2c(c1)[C@H]1C[C@H](CC(=O)NC3CCCC3)O[C@H](CO)[C@H]1O2	none (no result: ALR inh, NSD2 HMT inh)
CCCC(=O)Nc1ccc2c(c1)OC[C@H](C)N(Cc1ccncc1)C[C@H](C)[C@@H](OC)CN(C)C2=O	none (no result: ALR inh, Env fusion inh, PglD DTNB, NSD2 HMT inh)
Nc1nc(SCc2ccc(F)cc2)ns1	ALR inh 98 (no result: PglD DTNB)
C[C@H](CO)N1C[C@H](C)[C@H](CN(C)C(=O)NC2CCCCC2)Oc2ccc(NS(=O)(=O)c3cn(C)cn3)cc2CC1=O	none (no result: CASP6 VEID inh, ALR inh, NSD2 HMT inh)
CNC(=O)C[C@H]1CC[C@H]2[C@H](COc3ccc(NC(=O)Nc4ccc(Cl)cc4)cc3C(=O)N2C)O1	none (no result: ALR inh, NSD2 HMT inh)
C[C@H]1CN([C@@H](C)CO)S(=O)(=O)c2ccc(C3=CCCCC3)cc2O[C@H]1CN(C)C(=O)Cc1ccncc1	none (no result: ALR inh, Env fusion inh, NSD2 HMT inh)
Fc1ccccc1Nc1n[nH]c(=S)s1	ALR inh 99 (no result: F508del corr, PglD DTNB)
Cc1ccc(NCc2nnc(SCC(N)=O)n2CC2CCCO2)c(C)c1 (stereo unspecified)	ALR inh 88.9 (no result: CASP6 VEID inh, F508del corr)
O=C(CN1CCN(c2ccc(Cl)cc2)CC1)Nc1ccc(F)cc1	none (no result: CASP6 VEID inh, F508del corr)
Cc1ccc(C)c(Cn2c(C(=O)OC(C)C)cc3c2ccn3C)c1	none (no result: CASP6 VEID inh, F508del corr)
CCN(CC)S(=O)(=O)c1cc(NC(=O)CCNC(=O)c2ccco2)ccc1C	Env fusion inh 59
CCN(CC)c1ccc(NC(=O)CN2CCN(c3ccc(F)cc3)CC2)cc1	ALR inh 79 (no result: CASP6 VEID inh, F508del corr)
O=C(C[C@H]1CC[C@H](NS(=O)(=O)c2ccccc2)[C@H](CO)O1)NCCN1CCCCC1	none (no result: ALR inh, NSD2 HMT inh)
O=C(C[C@H]1CC[C@@H]2[C@H](COC[C@H](O)CN2S(=O)(=O)c2cccc(F)c2)O1)Nc1ccccc1	none (no result: ALR inh, Env fusion inh, NSD2 HMT inh)
Cc1c(Cl)c(-c2n[nH]c(=S)n2CC(C)C)nn1C	ALR inh 93 (no result: Env fusion inh)
O=C1CCCN1CCC(=O)N1CCCC(Nc2ccc(F)c(F)c2)C1 (stereo unspecified)	none
COc1ccc(C(=O)Nc2ccc(C)cc2C(=O)c2ccccc2)c(OC)c1	ALR inh 97 (no result: F508del corr, PglD DTNB)
O=C(CCn1cnc2ccccc21)N/N=C/C=C/c1ccccc1	none
O=C(c1ccc2c(c1)OCO2)N1CC(=O)N2[C@H](CO)[C@H](c3ccc(C#CC4CCCC4)cc3)[C@@H]2C1	none (no result: ALR inh, Env fusion inh, PglD DTNB, NSD2 HMT inh)
CCOc1ccccc1C(=O)Nc1cc2c(cc1N1CCCC1)n(CC)c(=O)n2CC	ALR inh 99
CC(C)NC(=O)N(C)C[C@@H]1Oc2ccc(NC(=O)C3CC3)cc2CC(=O)N([C@H](C)CO)C[C@H]1C	Env fusion inh 62[16.7 µM] (no result: CASP6 VEID inh, ALR inh, PglD DTNB, NSD2 HMT inh)
COC(=O)[C@@H](NC(=O)c1ccc(OC2CCN(Cc3ccccn3)CC2)cc1)C(C)C	none (no result: CASP6 VEID inh, F508del corr, PglD DTNB)
N#Cc1c(N)sc(=S)c2c1CCCCC2	none (no result: CASP6 VEID inh, F508del corr)
CS(=O)(=O)Nc1ccc2c(c1)[C@@H]1C[C@@H](CC(=O)O)O[C@H](CO)[C@@H]1O2	none (no result: ALR inh, Env fusion inh, PglD DTNB, NSD2 HMT inh)
COC(=O)/C=C/C(=O)N1CCN(c2ccccc2)CC1	ALR inh 97 (no result: Env fusion inh)
CCOC(=O)C1=CN(Cc2cccc(Br)c2)S(=O)(=O)N(C)C1C (stereo unspecified)	none (no result: ALR inh, NSD2 HMT inh)
COc1ccc([N+](=O)[O-])cc1NC(=O)C(C)OC(=O)c1ccccc1C(=O)c1ccc(Cl)cc1 (stereo unspecified)	Env fusion inh 84.8 (no result: F508del corr, PglD DTNB)
